Assay outcomes deposited in PubChem by several laboratories.
Shown are actives, neighbours in structure and some others; about 4.6% of the full set was active somewhere.
V-ATPase pHluor: alters yeast V-ATPase proton transport. AID 504577. S. cerevisiae, pHLuorin cytosolic pH fluorescence. 350,000 tested, 0.37% active. response, % at 10 µM; in the data active means response mostly above about 7.3%, no sharp cut-off; inactive means mostly below about 5.4%; further: actives read high
tim10-1 inh: tim10-1 yeast growth inhibition; inhibition, % at 20 µM; S. cerevisiae tim10-1 ts strain growth, BacTiter-Glo, 24 h; 330,000 tested, 2.2% active;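 active means inhibition of at least 40%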;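 further: mutant grown at 25 °C; 0% = DMSO wells with yeast and 100% = wells holding no yeast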
TIM10 inh: inhibits growth of TIM10 yeast strain; 330,000 tested, 1.4% active; AID 463195; S. cerevisiae TIM10 strain growth, BacTiter-Glo luminescence, 24 h; inhibition, % at 10 µM;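 active means inhibition of 40% or more at the single tested concentration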;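 further: wild-type TIM10 isogenic control strain grown at permissive 25 °C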
SKKanGAS inh: SKKanGAS growth inhibition; inhibition, % at 7.5 µM; 300,000 tested, 1.3% active; S. pyogenes SKKanGAS, kanamycin growth, BacTiter-Glo, 6 h;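 active means mean replicate score, as percent of positive control median, at least 50; inconclusive means mean below 50 but one replicate at or above 50; inactive means mean and every replicate below 50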;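 further: strain carries kanamycin resistance gene driven by streptokinase promoter and grows in 40 µg/ml kanamycin; loss of luminescence reflects streptokinase promoter inhibition or plain growth inhibition; 0% = median of DMSO wells and 100% = positive control at its reference dose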
PfHsp90 set2: growth inhibition of yeast expressing Plasmodium Hsp90; 310,000 tested, 0.32% active; inhibition, % at 9.4 µM; S. cerevisiae expressing PfHsp90, BacTiter-Glo ATP, 48 h; yeast lacking PDR1 and PDR3 efflux regulators;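 active means every replicate shows inhibition above about 80%, whatever the replicate mean, limit read from the data; inconclusive means mean inhibition reaches the set limit but some replicate falls short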;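 further: 0% = DMSO neutral controls and 100% = 20 µM radicicol positive controls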
tim23-1 inh: tim23-1 yeast growth inhibition; AID 463212; S. cerevisiae tim23-1 growth, BacTiter-Glo luminescence, 24 h; inhibition, % at 20 µM; 330,000 tested, 1.3% active;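 active means growth inhibition of the mutant yeast at or above 50%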;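 further: temperature-sensitive mutant grown at 25 °C; plate controls were DMSO-treated mutant yeast for no effect and medium wells lacking yeast for full effect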
V-ATPase pH SP: modulates yeast V-ATPase proton transport; shares compounds with V-ATPase pHluor; S. cerevisiae pHLuorin cytosolic pH; response, % at 10 µM; 980 tested, 2% active; in the data active means response above about 24%;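 further: plate controls were vehicle wells for no effect and positive control wells for full effect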
* = called active by the depositor; ? = inconclusive; / = no result shown.

SMILES | V-ATPase pHluor | tim10-1 inh | TIM10 inh | SKKanGAS inh | PfHsp90 set2 | tim23-1 inh | V-ATPase pH SP
COc1ccc(NC(=O)CSc2nccn2Cc2ccco2)cc1 | 2.1 | 10.4 | 18.0 | 14.1 | 2.0 | 24.7 | /
O=C(O)CSc1c(-c2ccccc2)c2cc(Cl)ccc2[nH]c1=O | 0.5 | -8.4 | 0.1 | -6.8 | -31.9 | 16.9 | /
O=C1N=C(c2ccccc2)S/C1=C\c1cccs1 | 0.5 | 6.4 | 24.5 | -0.7 | -0.3 | 36.2 | /
COc1ccccc1NC(=O)C(C)OC(=O)CCCOc1ccccc1 (stereo not drawn) | 10.9* | -3.4 | -24.0 | -10.5 | -22.9 | -7.2 | -2.2
COc1ccccc1NC(=O)c1ccccc1S(=O)(=O)c1ccccc1[N+](=O)[O-] | 10.8* | 18.0 | 4.4 | 5.8 | -11.9 | 4.9 | 6.2
CCN(CC)c1ccc(S(=O)(=O)N2CCCCC2)cc1NC(=O)CSCc1c(C)noc1C | 10.2* | / | / | / | 1.8 | / | -3.5
CCCN(C(=O)COc1ccc(C(C)=O)cc1OC)C1CCS(=O)(=O)C1 (stereo not drawn) | 10.2* | 21.8 | 2.8 | / | -1.2 | 3.4 | -5.3
O=C(/C=C/c1ccco1)OCC(=O)c1ccc(OC(F)F)cc1 | -0.4 | 18.1 | 16.0 | / | 13.3 | 29.0 | /
Cc1cc(C(=O)O)c2ccccc2n1 | 16.2* | 13.5 | 10.5 | -5.5 | 14.9 | 5.8 | 4.2
CC(C)CC1Nc2ncnc(N3CCN(c4ccccc4)CC3)c2N(Cc2ccccc2)C1=O (stereo not drawn) | -0.9 | 27.1 | 14.1 | 9.0 | -13.2 | 37.5 | /
Cc1cccc(N2CCN(S(=O)(=O)c3ccc4c(c3)CCCN4C(=O)C3CCC3)CC2C)c1 (stereo not drawn) | 0.3 | 32.6 | 17.9 | 10.5 | 0.9 | 29.9 | /
CC1Cc2ccccc2N1S(=O)(=O)c1cccc(C(=O)NCCCn2ccnc2)c1 (stereo not drawn) | 10.1* | -1.1 | -27.1 | -3.3 | -6.2 | 0.5 | -0.7
O=C1CSC(c2ccccc2[N+](=O)[O-])N1c1cccc(F)c1 (stereo not drawn) | 8.3* | 15.9 | 9.4 | 1.1 | -25.7 | 13.9 | 8.7
CC(C)n1ncc2c(C(=O)N3CCN(Cc4ccc(Br)s4)CC3)cc(C3CC3)nc21 | 0.0 | 20.5 | 17.5 | / | 12.6 | 39.2 | /
O=C(O)c1ccc(/C=N/N2CCN(C3c4ccccc4-c4ccccc43)CC2)cc1 | 19.5* | -16.3 | -23.5 | -4.8 | 3.7 | 23.3 | 46.3*
CC(C)C(NC(=O)c1ccccc1NC(=O)c1ccccc1)C(=O)NCCCn1ccnc1 (stereo not drawn) | 9.5* | 1.6 | -5.5 | 0.8 | -8.6 | 4.1 | 0.6
C[C@H]1CN([C@@H](C)CO)C(=O)c2cc(C3=CCCC3)cnc2O[C@@H]1CN(C)C(=O)c1ccncc1 | -0.3 | / | / | / | / | / | /
O=C(O)CNC(=O)CC1S/C(=N/N=C2\CSC(=O)N2)NC1=O (stereo not drawn) | 4.2 | 5.1 | 7.6 | -6.7 | -7.9 | 12.3 | /
O=C(O)C1=C[C@@H](c2coc3ccccc3c2=O)C[C@@H](OCCCCO)O1 | 2.1 | -18.5 | -17.8 | 2.3 | -5.8 | -14.9 | /
O=C(CN1C(=O)NC2(CCCC2)C1=O)NCCc1ccc(F)cc1 | 11.0* | 9.2 | -6.0 | / | 30.9 | 8.5 | 1.4
O=C(CN(CC1CCCO1)C(=O)CNS(=O)(=O)c1ccc(Cl)cc1)NCCc1ccccc1 (stereo not drawn) | 23.4* | 12.8 | -6.2 | -1.2 | 0.7 | 19.5 | 0.2
COc1cccc(N2C(=O)/C(=C\c3cccs3)NC2=S)c1 | 20.6* | -2.6 | 2.4 | 2.8 | 7.5 | 10.2 | -4.1
CCN(CC)C(=O)Cn1ncc2c1-c1ccccc1OC2 | -4.3 | -2.0 | -0.3 | 1.4 | -0.9 | -2.2 | /
CC(C)OP(=O)(OC(C)C)C(NC(=O)c1cccc([N+](=O)[O-])c1)C(N)=O (stereo not drawn) | 9.1 | 1.9 | 6.7 | 3.2 | -10.0 | 7.4 | 2.8
O=C(Oc1coc(CSc2nnc(NC(=O)c3cccs3)s2)cc1=O)c1ccccc1 | 9.3* | 7.6 | 11.8 | 9.6 | -10.3 | 5.5 | -3.5
SMILES | V-ATPase pHluor | tim10-1 inh | TIM10 inh | SKKanGAS inh | PfHsp90 set2 | tim23-1 inh | V-ATPase pH SP
CC(=O)c1cccc(NS(=O)(=O)N2CCCCC2)c1 | 16.5* | -0.2 | 4.6 | 0.1 | 49.5 | 10.6 | 2.2
Cc1cccc(C(=O)NC(=S)NCc2ccccc2)c1 | 0.4 | 8.2 | 8.1 | 4.2 | -34.5 | 28.5 | /
O=C(Nc1ccn(Cc2c(F)c(F)cc(F)c2F)n1)c1cccc(Cn2cc([N+](=O)[O-])cn2)c1 | 19.2* | 23.6 | 26.3 | 9.4 | -0.3 | 9.7 | 1.1
CCCNC(=O)CCCN1C(=O)c2ccccc2Sc2ncccc21 | 9.0* | 23.2 | -9.0 | -3.0 | 9.9 | 6.1 | 4.8
O=C(N/N=C/c1cc([N+](=O)[O-])ccc1Cl)c1cc(-c2ccccc2)nc2ccccc12 | 4.0 | -9.1 | -21.0 | -4.7 | -38.6 | -2.9 | /
COc1cc(/C=N/NC(=O)CN2CCCCC2)ccc1OCc1ccccc1 | 9.6* | -2.9 | -6.9 | 1.2 | -11.4 | -4.3 | -2.4
O=C(CN1CCN(c2ccccc2O)CC1)Nc1cccnc1Cl | -4.0 | -12.3 | 7.6 | -7.2 | 17.7 | 17.4 | /
CCOc1ccc(CN(C)C(=O)c2cccc(S(=O)(=O)N3CCCC3)c2)cc1OC | -2.9 | -5.5 | 10.9 | / | / | 4.7 | /
S=C(NCCc1ccccc1)Nc1ccc(Br)cc1 | -0.1 | 13.8 | 24.3 | -14.7 | -6.9 | 26.0 | /
O=C(CCSC1=NCCCN1)c1ccc(F)cc1 | 25.4 | / | / | / | -44.6 | / | 45.2*
CCCn1c2ccccc2c2cnn(CC(=O)NCCCN3C(C)CCCC3C)c(=O)c21 (stereo not drawn) | 2.7 | -3.7 | 0.1 | -3.1 | -4.0 | -13.1 | /
O=C(c1cc(C2CC2)nn1-c1ccccc1)N1CCN(S(=O)(=O)c2c(F)cccc2F)CC1 | 2.8 | 22.2 | 12.1 | / | / | 31.0 | /
O=C(COC(=O)COc1ccc(Br)cc1)NCc1ccccc1 | 0.9 | 9.5 | -8.4 | / | -10.4 | 9.1 | /
CCOC(=S)SCC(=O)N1CCc2cc(OC)c(OC)cc2C1C1C(=O)CC(C)(C)CC1=O (stereo not drawn) | 20.3* | 18.3 | 9.6 | 4.4 | -9.3 | 7.0 | -2.5
O=C(COC(=O)CSc1ccc2ccccc2c1)Nc1ccccc1OC(F)F | 10.9* | 21.3 | -2.0 | 4.7 | -9.9 | 13.7 | -0.9
CS(=O)(=O)c1cccc(-c2nnc(NC(=O)c3ccc4ncsc4c3)o2)c1 | 0.0 | -1.8 | -7.8 | 16.3 | / | -9.3 | /
O=[N+]([O-])c1ccc(F)cc1OCc1nc(-c2cccs2)no1 | 15.2* | / | / | 4.0 | -0.9 | / | 0.0
C[C@@H]1CN([C@@H](C)CO)C(=O)CCCn2cc(nn2)CO[C@H]1CN(C)S(=O)(=O)c1ccc(Cl)cc1 | -1.9 | / | / | / | / | / | /
COc1cc(OC)cc(-c2c(-c3cccs3)c3cc(-c4ccc(CN5CCOCC5)cc4)ccc3n2C)c1 | 7.8* | 8.8 | 15.9 | / | -8.7 | 11.9 | -69.5
CC1CCCC(NC(=S)Nc2cccc(S(=O)(=O)N(C)C)c2)C1C (stereo not drawn) | 8.2* | 24.7 | 14.8 | -2.7 | 18.4 | 22.0 | 5.4
CCOC(=O)CC(=O)CSc1nc2c(C)c(C)ccc2cc1C | 2.3 | 30.8 | 30.7 | 13.1 | / | 16.5 | /
O=C(COC(=O)c1ccc([N+](=O)[O-])o1)NCc1ccccc1 | -8.0 | -199.4 | -215.9 | / | 1.2 | -57.1 | /
